Experiment [1] deals with Cytochrome P450 3A7 (Homo sapiens) (UniProt P24462). In words: Cytochrome P450 family 3 subfamily A member 7 (CYP3A7) small molecule antagonists: luciferase biochemical qHTS assay (AID 1963596). Note: % is set by controls: 0 for no effect and ±100 for the full control effect; nearly all actives have a fitted effect of over 40% in size. The essentials: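 Luminescence from luciferin released by CYP3A7 from a proluciferin substrate, read 20 min after detection reagent. Compound and enzyme-substrate mix sat 10 min before NADPH regeneration solution; reaction ran 1 h at room temperature.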
For orientation: qHTS replaces the single test concentration by a dilution series.

The nature of experiment [2]: Viability qHTS for spleen associated tyrosine kinase inhibitor (SYKi) drug resistant MV4-11 cells (AID 1963824). Note: nearly all actives have a fitted effect of over 35% in size. Note: potency is the fitted concentration of half-maximal effect. Summed up: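 CellTiter-Glo luminescence, read 10 min after reagent addition, reports viability after a 72 hr compound exposure. Cells are an MV4-11 line made resistant to SYK inhibition, seeded at 500 per well onto compound-containing plates.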
A short description of experiment [3]: Cellular viability qHTS for adrenocortical cancer (ACC) cell line SW-13 (AID 1963989).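 Note: cells grown in serum-free medium with ITS supplement; % is set by controls: 0 for no effect and ±100 for the full control effect; nearly all actives have a fitted effect of over 65% in size.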 The conditions noted are these: SW-13 ACC cells viability, CellTiter-Glo, 48 h; activity (max response): hits give low values. Summed up:
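Here, serum-free SW-13 cultures were dosed up to 46 uM. Following 48 h, ATP-dependent luminescence (CellTiter-Glo) reported viable cells, and logistic modeling produced IC50 values.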

Experiment [4] can be described thus: Cellular viability qHTS for adrenocortical cancer (ACC) cell line NCI-H295R (AID 1963990).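 Note: 0% = DMSO only wells and -100% = full killing with cytotoxic reference compound; nearly all actives have a fitted effect of over 60% in size.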 The essentials: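 Viability of NCI-H295R after 48 h of treatment (final up to 46 uM) measured through cellular ATP luminescence.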

Inconclusive results are not listed. A number with no mark means an inactive call. The source made the active and inactive calls. Calls come from the whole dose curve; as a rule, active = well fitted curve in the direction sought with a large enough effect; inconclusive = small, poorly fitted or top-dose-only effect, or another doubt; inactive = no such curve, though single readings can be large; an effect the other way counts as inactive or inconclusive.

Chain of Cytochrome P450 3A7 (Homo sapiens) (P24462 whole entry, looked up): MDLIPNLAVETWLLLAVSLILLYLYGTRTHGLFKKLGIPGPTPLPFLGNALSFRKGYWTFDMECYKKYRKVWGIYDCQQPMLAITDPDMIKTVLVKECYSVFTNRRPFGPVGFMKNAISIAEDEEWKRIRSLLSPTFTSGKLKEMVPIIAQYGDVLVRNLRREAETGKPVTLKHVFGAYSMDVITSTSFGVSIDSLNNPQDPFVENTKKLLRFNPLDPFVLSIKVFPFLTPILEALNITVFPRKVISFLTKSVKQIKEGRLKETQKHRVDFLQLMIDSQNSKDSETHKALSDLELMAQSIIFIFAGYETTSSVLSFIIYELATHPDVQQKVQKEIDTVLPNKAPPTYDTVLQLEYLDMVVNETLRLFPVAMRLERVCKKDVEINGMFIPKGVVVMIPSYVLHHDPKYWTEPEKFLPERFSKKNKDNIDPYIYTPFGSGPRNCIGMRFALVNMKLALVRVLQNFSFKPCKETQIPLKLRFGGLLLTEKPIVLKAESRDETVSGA

Regarding `NC[C@H]1O[C@H](O[C@H]2[C@H](O[C@@H]3O[C@H](CO)[C@@H](O)[C@H]3O)C(O)[C@H](N)C[C@@H]2N)[C@H](N)[C@@H](O)[C@@H]1O` (some centres undefined), in experiment [1], the activity change, negative = inhibition was 16.1% [at 11.5 µM]. The viability, % of control in experiment [2] is 95.3% [at 9.25 µM]. In addition, the activity (max response) in experiment [3] was 8.3%. Moreover, the activity change, negative = viability loss in experiment [4] was 0.419% [at 9.17 µM].
`C[C@@H](N)C(=O)O`: the Potency entry in experiment [1], in experiment [2] and in experiment [4] was “inactive” each time. In addition, the activity (max response) in experiment [3] is 1.67%.
For the molecule `OCCc1ccccc1`, the Potency entry in experiment [1], in experiment [2] and in experiment [4] was “inactive” throughout. Further, the activity (max response) in experiment [3] was 10.1%.
Turning to `CCN(CC)CCNC(=O)c1ccc(NC(C)=O)cc1`, the Potency entry in experiment [1], in experiment [2] and in experiment [4] was “inactive” throughout. Also, in experiment [3], the activity (max response) was -7.72%.
Regarding `CNC(=O)Oc1ccc2c(c1)[C@]1(C)CCN(C)[C@@H]1N2C`, the Potency result in experiment [1], in experiment [2] and in experiment [4] was “inactive” throughout. Also, the activity (max response) in experiment [3] is 16.2%.
In the case of `Cc1cc(C)cc(NC(=O)Cc2ccc(OC(C)(C)C(=O)O)cc2)c1`, the Potency entry in experiment [1], in experiment [2] and in experiment [4] was “inactive” throughout. For the same molecule, the activity (max response) in experiment [3] is 8.53%.
For `CC(=O)c1ccc(OCC(=O)N2CCCCC2)cc1`, the Potency result in experiment [1], in experiment [2] and in experiment [4] was “inactive” in each case. In addition, the activity (max response) in experiment [3] was 7.54%.
With `CCCCCCCCCCCCCCCCCC(=O)O`, the Potency entry in experiment [1], in experiment [2] and in experiment [4] was “inactive” in each case. Also, in experiment [3], the activity (max response) was 18.1%.
For the molecule `CCN(CC)CC(=O)Oc1ccc(NC(C)=O)cc1`, the Potency result in experiment [1], in experiment [2] and in experiment [4] was “inactive” each time. In addition, the activity (max response) in experiment [3] is 13.2%.
As for `CC[N+](CC)(CC(=O)Nc1c(C)cccc1C)Cc1ccccc1`, the Potency result in experiment [1], in experiment [2] and in experiment [4] was “inactive” in each case. The activity (max response) in experiment [3] is 1.59%.
For `CCCCNC(=O)NS(=O)(=O)c1ccc(N)cc1`, the Potency result in experiment [1] and in experiment [4] was “inactive” throughout. Moreover, the Potency in experiment [2] was 2110 nM (active). Moreover, the activity (max response) in experiment [3] is 0.545%.
